tim10-1 inh: growth inhibitors of tim10-1 mutant yeast. 330,000 tested, 2.2% active. S. cerevisiae tim10-1 ts strain growth, BacTiter-Glo, 24 h. inhibition, % at 20 µM;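 active = inhibition of at least 40%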;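 note: mutant grown at 25 °C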
SKKanGAS inh: blocks kanamycin growth of S. pyogenes SKKanGAS strain; 300,000 tested, 1.3% active; inhibition, % at 7.5 µM; BacTiter-Glo, 6 h;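 active = mean replicate score, as percent of positive control median, at least 50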;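 note: strain carries kanamycin resistance gene driven by streptokinase promoter and grows in 40 µg/ml kanamycin; loss of luminescence reflects streptokinase promoter inhibition or plain growth inhibition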
tim23-1 inh: growth inhibitors of tim23-1 mutant yeast | S. cerevisiae tim23-1 growth, BacTiter-Glo luminescence, 24 h | 330,000 tested, 1.3% active | inhibition, % at 20 µM;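 active = growth inhibition of the mutant yeast at or above 50%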;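 note: temperature-sensitive mutant grown at 25 °C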
TIM10 inh: inhibits growth of TIM10 yeast strain. S. cerevisiae TIM10 strain growth, BacTiter-Glo luminescence, 24 h. AID 463195. 330,000 tested, 1.4% active. inhibition, % at 10 µM;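 active = inhibition of 40% or more at the single tested concentration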;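 note: wild-type TIM10 isogenic control strain grown at permissive 25 °C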
PfHsp90 set2: reduces growth (ATP signal) of yeast expressing P. falciparum Hsp90 | inhibition, % at 9.4 µM | S. cerevisiae expressing PfHsp90, BacTiter-Glo ATP, 48 h; yeast lacking PDR1 and PDR3 efflux regulators | AID 504621 | 310,000 tested, 0.32% active;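 active = every replicate shows inhibition above about 80%, whatever the replicate mean, limit read from the data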
ATG4B inh: inhibitors of human ATG4B cysteine protease | Q9Y4P1 | ATG4B cleavage of LC3-PLA2, NBD-HPC fluorescence, 1 h | 340,000 tested, 0.51% active | AID 504462 | inhibition, % at 8.33 µM; in the data active = inhibition above about 40%
Target sequence (Q9Y4P1 whole entry, looked up): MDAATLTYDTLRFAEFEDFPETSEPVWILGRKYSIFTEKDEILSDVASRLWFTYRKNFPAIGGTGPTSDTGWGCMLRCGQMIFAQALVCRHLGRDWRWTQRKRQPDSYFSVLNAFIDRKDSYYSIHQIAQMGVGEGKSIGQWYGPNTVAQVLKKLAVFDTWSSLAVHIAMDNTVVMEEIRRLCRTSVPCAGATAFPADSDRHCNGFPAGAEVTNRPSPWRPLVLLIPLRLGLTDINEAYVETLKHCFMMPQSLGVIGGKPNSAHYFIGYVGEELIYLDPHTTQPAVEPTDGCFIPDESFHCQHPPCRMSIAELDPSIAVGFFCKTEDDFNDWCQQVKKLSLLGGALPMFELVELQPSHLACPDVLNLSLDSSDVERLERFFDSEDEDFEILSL
ATG4B confirm: ATG4B (human) inhibition, single-dose confirmed; shares compounds with ATG4B inh; ATG4B protease fluorescent substrate cleavage assay; inhibition, % at 8.33 µM; 320 tested, 92% active; in the data active = inhibition above about 39%
PLA2 ctr: PLA2 (human) inhibition in ATG4B counter-screen; shares compounds with ATG4B inh; AID 588402; purified PLA2, NBD-C6-HPC fluorescence, 45 min; inhibition, % at 8.33 µM; 1,600 tested, 66% active; in the data active = inhibition above about 50%
Target sequence (P04054 whole entry, looked up): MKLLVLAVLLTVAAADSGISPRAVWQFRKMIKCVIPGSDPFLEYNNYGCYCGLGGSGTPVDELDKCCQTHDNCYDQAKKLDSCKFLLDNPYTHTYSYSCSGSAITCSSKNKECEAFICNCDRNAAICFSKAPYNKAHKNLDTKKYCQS
Of the large screens only hits and unclear results are named; the others gave an inactive call (follow-up assays come after a bar, where shown). This is a sample that favours compounds with a hit; in the whole collection about 4.7% have one here.

CCc1ccc(-c2csc3[n+]2CCN3C(C)=O)cc1	none
Cc1cc(N/N=C/c2ccccc2Cl)nc(NCc2ccccc2)n1	ATG4B inh 85 | PLA2 ctr 91
COc1ccccc1OCC(=O)Nc1cc(S(=O)(=O)N2CCCCC2)ccc1N1CCCCC1	ATG4B inh 41.8 | PLA2 ctr inactive
NC(=O)C1Cc2ccccc2CN1C(=O)c1cccc(Oc2ccccc2)c1 (stereo unspecified)	ATG4B inh 47.3 | PLA2 ctr 94.2
CCn1c(SCc2cccc(F)c2)nnc1-c1ccncc1	none
Fc1ccc(-c2nnc(-c3ccc(F)cc3)o2)cc1	none
COc1ccc(N=C2C(=O)Nc3ccc(C)c(Br)c32)cc1	none
Cc1c(C(=O)Nc2ccccc2[N+](=O)[O-])csc1-c1ccccc1	ATG4B inh 59 | PLA2 ctr inactive
COCCNc1nc(SCc2ccccc2)nc2sc3c(c12)CCC3	ATG4B inh 46 | PLA2 ctr 60
COc1ccc(N2CCN(C(=O)CCCn3c(=S)[nH]c4cc5c(cc4c3=O)OCO5)CC2)cc1	none (no result: PfHsp90 set2)
COc1cc([N+](=O)[O-])cc(/C=C2/SC(=S)N(Cc3ccccc3)C2=O)c1O	ATG4B inh 49.5 (no result: tim10-1 inh, tim23-1 inh, TIM10 inh) | PLA2 ctr 75.4
COc1ccc(N/C(=N/c2nc(C)cc(C)n2)NC(=O)Nc2ccc(Cl)c(Cl)c2)c(OC)c1	none
Cc1ccc(C2C(/C=C3/SC(=S)NC3=O)=C(c3cccs3)Oc3ccccc32)cc1 (stereo unspecified)	SKKanGAS inh 113, ATG4B inh 57 | PLA2 ctr 55
O=C(Nc1cccc(C(F)(F)F)c1)c1ccc2nc(-c3ccco3)c(-c3ccco3)nc2c1	ATG4B inh 47.4 | PLA2 ctr inactive
COc1ccc(OC)c(-c2csc(NC(=O)Cc3cc(OC)c(OC)c(OC)c3)n2)c1	none
O=C(O)C1Nc2c(Cl)cc(Cl)cc2C2C=CCC12 (stereo unspecified)	ATG4B inh 64.9 (no result: tim10-1 inh, tim23-1 inh, TIM10 inh) | ATG4B confirm inactive | PLA2 ctr inactive
Cc1noc(C)c1S(=O)(=O)N(C)CC(=O)NCc1ccccc1	none
CC(C)c1ccc(Nc2nc(NCc3ccco3)nc(N3CCOCC3)n2)cc1	ATG4B inh 41.1 | PLA2 ctr 57.2
Cc1nn(Cc2c(F)c(F)c(F)c(F)c2F)c(C)c1NC(=O)c1ccc(COc2cc(Cl)ccc2Cl)cc1	ATG4B inh 61.6 | ATG4B confirm 44.0 | PLA2 ctr inactive
COC(=O)c1ccc(CSc2nc3c(c(=O)n2-c2ccc(C)cc2)SCC3)o1	ATG4B inh 48 | PLA2 ctr 70
Cc1ccc(C(=O)NCCCn2ccnc2)cc1C	none (no result: PfHsp90 set2)
Cc1ccc(-c2csc(NC(=O)c3cccc([N+](=O)[O-])c3C(=O)O)n2)cc1	ATG4B inh 53 | PLA2 ctr 69
CN1CCN(CC#CC(C)(O)C2CC3C=CC2C3)CC1 (stereo unspecified)	none
O=C(O)C1Nc2ccc(Br)cc2C2C=CCC12 (stereo unspecified)	ATG4B inh 64.4 | ATG4B confirm inactive | PLA2 ctr inactive
c1ccc(-c2ccc(C(c3ccccc3)n3ccnc3)cc2)cc1 (stereo unspecified)	PfHsp90 set2 105, ATG4B inh 41 (no result: tim10-1 inh, tim23-1 inh, TIM10 inh) | ATG4B confirm 63 | PLA2 ctr inactive
OCCNc1ncnc2c1c(-c1ccccc1)c(-c1ccccc1)n2Cc1ccco1	none
CC(CO)Nc1nc(SCc2ccccc2)nc2sc3c(c12)CCC3 (stereo unspecified)	ATG4B inh 83 (no result: PfHsp90 set2) | PLA2 ctr 91
Brc1ccc(-c2nnc(SCCC3OCCCO3)o2)cc1	none
Oc1ccc2ccccc2c1N=Nc1ccccc1F	none
CC1(C)Cc2c(cnn2-c2ccc(F)cc2)C(NC(=O)CN2CCCCC2=O)C1 (stereo unspecified)	none
Cc1cccc(/C=N/NC(=O)Cn2nnnc2N)n1	none
O=C(COc1ccc(Cl)cc1)Nc1ccc(C(=O)NCc2cccnc2)cc1	none (no result: PfHsp90 set2)
Cn1c(=O)c(Sc2ccccc2)c(O)c2ccccc21	none
N=c1ccn2c(n1)O[C@H]1[C@H](O)[C@@H](CO)O[C@H]12	SKKanGAS inh inconclusive
O=C(NCc1cccnc1)c1ccc(N2CCOCC2)c([N+](=O)[O-])c1	none
CCOC(=O)c1c(NS(=O)(=O)c2ccc(Br)cc2)sc2c1CCC2	SKKanGAS inh 79.4, ATG4B inh 46.0 | PLA2 ctr 56.7
Cc1ccc(S(=O)(=O)CNC(=S)c2cccc(C)c2)cc1	none
Cc1cccc(C)c1OCC(=O)Nc1cccc(S(=O)(=O)N2CCCC2)c1	none (no result: PfHsp90 set2)
C=CCN1CCN(C(=O)c2cc3c(s2)CCCC3)CC1	none
COCCCN1CN(S(=O)(=O)c2ccc(Cl)cc2)c2nc3ccccc3nc21	none
O=c1c2ccccc2nc(SCc2cn3ccsc3n2)n1-c1ccccc1	ATG4B inh 60.0 | PLA2 ctr 72.8
COc1ccc(N/N=C(\C#N)C(N)=O)cc1	none
CC(C)c1[nH]nc2c1C(c1ccc(OC(=O)c3ccco3)cc1)C(C#N)=C(N)O2 (stereo unspecified)	ATG4B inh 83 | PLA2 ctr 84
COc1cc(CN2CCC(n3nccc3NC(=O)C3CCOC3)CC2)ccc1F (stereo unspecified)	none
O=C(Nc1cc(C(=O)Nc2ccccc2C(=O)O)cc(C(=O)Nc2ccccc2C(=O)O)c1)c1ccccc1	ATG4B inh 67.9 (no result: PfHsp90 set2) | PLA2 ctr 84.2
Cc1cc(=O)[nH]c(SCC(=O)NNC(=O)Cc2ccccc2)n1	none
Cc1ccc(NC2CCCN(C(=O)c3c(C)noc3C)C2)cc1C (stereo unspecified)	none
CCC(C(=O)Nc1ccc2c(c1)OCCO2)n1nnc2ccccc2c1=O (stereo unspecified)	none
O=S1(=O)N=C(Nc2ccc(O)cc2)c2ccccc21	none
CCNc1nc(CSc2ccccc2)nc2sc(C)c(C)c12	ATG4B inh 44.8 | ATG4B confirm 60.6 | PLA2 ctr inactive
CCn1cc(Br)c(C(=O)Nc2ccc(OC)cc2)n1	none
Nc1c(C(=O)Nc2ccc3c(c2)OCCO3)nnn1Cc1cccc(Br)c1	ATG4B inh 41 | PLA2 ctr inactive
CC(C)CCNc1c(-c2cccs2)nc2ccccn12	none
O=C1N/C(=N/NC(=O)c2cccc3ccccc23)S/C1=C\c1ccccc1OCc1ccccc1	ATG4B inh 91 (no result: tim10-1 inh, SKKanGAS inh, tim23-1 inh, TIM10 inh) | PLA2 ctr 91
O=C(O)c1cc(Br)ccc1NN=C1CCCCC1	ATG4B inh 50.3 | ATG4B confirm 62.2 | PLA2 ctr inactive
COc1ccc(-c2nnc(-c3cccs3)o2)cc1OC	none

High-throughput results (PubChem)
